Source: PubChem BioAssay (NCATS)
Results filed as inconclusive are left out. A call without a number means that no potency is given here. The source made the active and inactive calls. The call rests on the fitted dose curve; in most records, active means well fitted curve in the direction sought with a large enough effect; inconclusive means small, poorly fitted or top-dose-only effect, or another doubt; inactive means no such curve, though single readings can be large; an effect the other way counts as inactive or inconclusive.

How the values were obtained:
[1] = qHTS of pediatric cancer cell lines to identify multiple opportunities for drug repurposing: Primary screen for DAOY cells (AID 1347090); further: nearly all actives have a fitted effect of over 55% in size
Summary of the method: (§1)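 Eight- or eleven-point concentration series, 48 h treatment at 37 degrees C in growth media; readout CellTiter-Glo luminescence. Potency and efficacy were taken from the concentration-response curves.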

[2] = qHTS of pediatric cancer cell lines to identify multiple opportunities for drug repurposing: Primary screen for SJ-GBM2 cells (AID 1347091)
Summary of the method: as §1

[3] = qHTS of pediatric cancer cell lines to identify multiple opportunities for drug repurposing: Primary screen for A673 cells (AID 1347092); further: nearly all actives have a fitted effect of over 45% in size
Summary of the method: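 Luminescence from CellTiter-Glo, taken after 15 min at room temperature, served as the proxy for metabolically active cells following 48 h treatment. Both potency and efficacy were taken from curves fitted to the titration data.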

[4] = qHTS of pediatric cancer cell lines to identify multiple opportunities for drug repurposing: Primary screen for SK-N-MC cells (AID 1347093)
Summary of the method: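 Metabolically active cells were quantified by ATP-dependent luminescence (CellTiter-Glo, 15 min at room temperature) following 48 h treatment. Cells had been plated at 500-1,000 per well and settled for 5 h beforehand.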

[5] = qHTS of pediatric cancer cell lines to identify multiple opportunities for drug repurposing: Primary screen for BT-37 cells (AID 1347094)
Summary of the method: (§2)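 CRCs from 8- or 11-point titrations (lowest final 0.59 nM NPC, 0.78 nM MIPE). Cell viability: CellTiter-Glo after 48 h incubation, 15 min room-temperature development, luminescence imaging.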

[6] = qHTS of pediatric cancer cell lines to identify multiple opportunities for drug repurposing: Primary screen for U-2 OS cells (AID 1347096); further: nearly all actives have a fitted effect of over 50% in size
Summary of the method: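 Cells (500-1,000/well) in growth media were settled 5 h at 37 degrees C, then given compounds for 48 h. Viability was read as CellTiter-Glo luminescence. Primary runs used MIPE at 11 points (0.78 nM-46 µM) and NPC at 8 points (0.59 nM-46 µM); follow-ups used 11 points.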

[7] = qHTS of pediatric cancer cell lines to identify multiple opportunities for drug repurposing: Primary screen for Saos-2 cells (AID 1347097); further: nearly all actives have a fitted effect of over 40% in size
Summary of the method: as §2

[8] = qHTS of pediatric cancer cell lines to identify multiple opportunities for drug repurposing: Primary screen for SK-N-SH cells (AID 1347098); further: nearly all actives have a fitted effect of over 65% in size
Summary of the method: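 Cells (500-1,000/well) rested 5 h, then received compounds for 48 h; metabolically active cells were measured by CellTiter-Glo luminescence. Final concentrations spanned up to 46 µM (MIPE, 11-point) or 0.59 nM-46 µM (NPC, 8-point) in primary screens, 11-point in follow-ups.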

[9] = qHTS of pediatric cancer cell lines to identify multiple opportunities for drug repurposing: Primary screen for NB1643 cells (AID 1347099); further: nearly all actives have a fitted effect of over 50% in size
Summary of the method: as §2

[10] = qHTS of pediatric cancer cell lines to identify multiple opportunities for drug repurposing: Primary screen for NB-EBc1 cells (AID 1347095)
Summary of the method: as §2
Potency means the concentration at half of the fitted maximal effect.

SMILES | Potency [1] | Potency [2] | Potency [3] | Potency [4] | Potency [5] | Potency [6] | Potency [7] | Potency [8] | Potency [9] | Potency [10]
C=C[C@@H]1CN2CCC1C[C@@H]2C(O)c1ccnc2ccc(OC)cc12 (stereo not given in full) | inactive | inactive | inactive | inactive | inactive | inactive | inactive | inactive | inactive | 
N#CC(c1ccnc(NCCc2cccnc2)n1)c1nc2ccccc2s1 (stereo not given) | 29.6 µM (active) | 9.35 µM (active) | 4.69 µM (active) | 11.8 µM (active) | 24.3 µM (active) |  | 18.7 µM (active) |  |  | 
Cc1nc(NC(=O)N2CCC[C@@H]2C(N)=O)sc1-c1csc(C(C)(C)C)n1 | 14.8 µM (active) | 4.18 µM (active) | 2.96 µM (active) | 0.235 µM (active) |  |  | 11.8 µM (active) | 15.2 µM (active) | 5.9 µM (active) | 4.69 µM (active)
CCC[C@@H](NC(=O)[C@@H]1[C@H]2CCC[C@@H]2CN1C(=O)[C@@H](NC(=O)[C@@H](NC(=O)c1cnccn1)C1CCCCC1)C(C)(C)C)C(=O)C(=O)NC1CC1 | inactive | 18.7 µM (active) | inactive | 23.5 µM (active) |  | inactive |  |  | inactive | inactive
N#CC(=C1Nc2ccccc2S1)c1ccnc(OCc2ccc(CN3CCOCC3)cc2)n1 | 0.0093 µM (active) | 3.32 µM (active) | 0.0235 µM (active) | 0.0053 µM (active) |  |  | 0.0148 µM (active) | 0.482 µM (active) |  | 0.526 µM (active)
Cc1cnc(-c2cc(N3CCN(C(=O)CCS(C)(=O)=O)CC3)ncc2Cl)c(C)c1 | inactive | inactive | 4.69 µM (active) | 16.6 µM (active) |  | inactive | inactive |  |  | inactive
CN[C@@H]1CN(c2ccc3c(=O)c(C(=O)O)cn(-c4nccs4)c3n2)C[C@@H]1OC | 8.12 µM (active) | 1.15 µM (active) | 8.12 µM (active) | 1.29 µM (active) |  | inactive | inactive | 9.37 µM (active) | 1.62 µM (active) | 0.407 µM (active)
Cc1ccc(NC(=O)c2cccc(N(C)C)c2)cc1NC(=O)c1ccc(O)cc1 | inactive | inactive | 0.148 µM (active) | 0.187 µM (active) | 3.85 µM (active) |  |  | 15.2 µM (active) | 0.332 µM (active) | 11.8 µM (active)
CNC(=O)[C@H](CC1=CN=C2C=CCC=C12)NC(=O)[C@@H](CC(=O)NO)CC(C)C | 0.0296 µM (active) | inactive | 0.0469 µM (active) | 0.0059 µM (active) | 0.685 µM (active) |  |  | 1.21 µM (active) | 0.0662 µM (active) | 
CN(C)c1nc(Cc2ccc(NC(=O)c3ccc(C(F)(F)F)cc3)cc2)nc(N(C)C)c1CC(=O)O | inactive | inactive | inactive | inactive |  | inactive | inactive | inactive | inactive | inactive
O=C(O)C1=NC(C(=O)O)CC(C=CN2c3cc(O)c(OC4OC(CO)C(O)C(O)C4O)cc3CC2C(=O)O)=C1 (stereo not given) | inactive | inactive | inactive |  | inactive | inactive | inactive | inactive |  | inactive
Cc1ccc2c(=O)c3cccc(CC(=O)O)c3oc2c1C | 14.8 µM (active) | inactive | 9.35 µM (active) | 16.6 µM (active) |  | inactive |  | 24.1 µM (active) | 14.8 µM (active) | 
NC(=O)c1ncn([C@@H]2O[C@H](CO)[C@@H](O)[C@@H]2O)n1 | inactive | inactive | inactive |  | inactive | inactive | inactive | inactive | inactive | 
CO[C@H]1O[C@@H]2O[C@@]3(C)CC[C@@H]4[C@@H](C)CC[C@@H]([C@H]1C)[C@@]24OO3 | inactive | inactive | inactive | 5.26 µM (active) |  | inactive |  | inactive |  | 
CCOC(=O)N1c2ccc(C(F)(F)F)cc2[C@@H](N(Cc2cc(C(F)(F)F)cc(C(F)(F)F)c2)C(=O)OC)C[C@H]1CC | inactive | inactive | inactive |  |  | inactive |  |  |  | inactive
N[C@@H](CC(=O)N1CCn2c(nnc2C(F)(F)F)C1)Cc1cc(F)c(F)cc1F | inactive | inactive |  | 18.7 µM (active) | inactive | inactive |  |  |  | inactive
CC1(COc2ccc3c(c2)ncn3-c2ccc3cccc(N4CCC(N)CC4)c3n2)COC1 | 0.0469 µM (active) | 5.26 µM (active) |  | 0.001 µM (active) | 0.001 µM (active) | 29.6 µM (active) | 16.6 µM (active) | inactive | inactive | 0.001 µM (active)
CN1CC(=O)NC1=NC(=O)Nc1cccc(Cl)c1 | inactive | inactive | inactive |  | inactive | inactive |  | 8.57 µM (active) | 4.69 µM (active) | 20.9 µM (active)
CCN1CCN(c2ccc(Nc3cc(N(C)C(=O)Nc4c(Cl)c(OC)cc(OC)c4Cl)ncn3)cc2)CC1 | inactive | 18.7 µM (active) | inactive |  | inactive |  |  | inactive |  | 20.9 µM (active)
CCCCC[C@H](O)C=C[C@H]1[C@H](O)CC(=O)[C@H]1CC=CCCCC(=O)O | inactive | inactive | inactive |  |  | inactive |  | inactive |  | inactive
CC1=C(CC(=O)O)c2cc(F)ccc2C1=Cc1ccc(S(C)=O)cc1 (stereo not given) | 3.72 µM (active) | inactive | 1.48 µM (active) |  |  |  |  | 19.2 µM (active) | 7.43 µM (active) | 18.7 µM (active)
COc1cc(CNC(=O)CCCCC=CC(C)C)ccc1O | inactive | inactive |  | inactive | inactive | inactive | inactive |  |  | inactive
Nc1ncnc2c1ncn2[C@@H]1O[C@H](CO)[C@@H](O)[C@@H]1O | 4.69 µM (active) | 2.35 µM (active) |  | 0.833 µM (active) | 5.44 µM (active) | 14.8 µM (active) | 2.96 µM (active) | 15.2 µM (active) | 0.833 µM (active) | 3.32 µM (active)
NC[C@H]1O[C@H](O[C@@H]2[C@@H](O)[C@@H](O[C@H]3O[C@H](CO)[C@@H](O)[C@H](N)[C@@H]3O)[C@H](N)C[C@@H]2N)[C@H](O)[C@@H](O)[C@H]1O | inactive | inactive | inactive |  | inactive |  | inactive |  |  | inactive
COc1cc(C=CC(=O)O)ccc1O | inactive | inactive |  | 20.9 µM (active) | inactive | inactive | inactive | inactive | inactive | inactive
Cc1nc2c([nH]1)CCN(C(=O)c1ccc(NC(=O)c3ccccc3-c3ccccc3)cc1)c1ccccc1-2 | inactive | inactive | inactive |  | inactive | inactive | inactive | inactive |  | inactive
O=C1CCCC(=O)C1C(=O)c1ccc(C(F)(F)F)cc1[N+](=O)[O-] | inactive | inactive | inactive |  |  | inactive | inactive |  |  | inactive
CC(C)(F)C[C@H](N[C@@H](c1ccc(-c2ccc(S(C)(=O)=O)cc2)cc1)C(F)(F)F)C(=O)NC1(C#N)CC1 | inactive | 14.8 µM (active) | inactive | inactive |  | inactive | inactive | inactive | inactive | 
